Laboratory results as given in the supplement of paper PMC3334620.
The full ranking holds about 33,000 sequences; the median of “E-score (-0.5 to 0.5)” is about -0.0059, and the highest 2% start at about 0.26. The sample holds the highest values, similar sequences and a random draw of the others, so the mix is not that of the screen.

Target: T1, Cin5 (UniProt P40917)
T1 sequence: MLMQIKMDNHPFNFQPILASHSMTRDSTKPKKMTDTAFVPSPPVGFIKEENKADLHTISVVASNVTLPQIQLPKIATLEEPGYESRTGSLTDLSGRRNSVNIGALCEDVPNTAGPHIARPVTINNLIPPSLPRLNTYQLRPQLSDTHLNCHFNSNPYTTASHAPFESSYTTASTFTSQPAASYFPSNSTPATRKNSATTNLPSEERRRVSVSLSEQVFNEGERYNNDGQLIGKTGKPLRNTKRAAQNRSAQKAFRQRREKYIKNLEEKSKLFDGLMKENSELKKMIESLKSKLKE
Assay: PBM E-score (8-mer binding enrichment) (E-score (-0.5 to 0.5)); higher = stronger / more preferred TF binding
Conditions: protein concentration: 100 nM; construct: GST-full length
Experimental: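 Universal 'all 10-mer' protein binding microarrays (Agilent AMADID 015681) probed with GST-tagged S. cerevisiae TFs (full-length or DBD) made by in vitro transcription/translation (PURExpress), about 100-200 nM. Bound TF was detected with fluorescent anti-GST. Each ungapped 8-mer (which stands for itself and its reverse complement) is scored by the PBM enrichment score (E-score), a modified Wilcoxon-Mann-Whitney statistic from -0.5 to +0.5, computed with the Universal PBM Analysis Suite. Scale: above 0.35 generally sequence-specific binding.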

Row | Sequence | PBM E-score
1 | CTATAACC | -0.144
2 | GGAATCAA | 0.0945
3 | ATCACGTA | 0.269
4 | GGCCAGGA | -0.0739
5 | ATTAACAG | 0.0268
6 | AATATTAT | 0.343
7 | AATAATAC | 0.181
8 | CAACCGTC | -0.179
9 | AATGCATT | 0.259
10 | CTTACACA | 0.259
11 | ATATCGCA | -0.00978
12 | ACGTGGAA | -0.00812
13 | AACAAGTT | 0.0368
14 | CTATTAAA | 0.00048
15 | TCCTTACA | -0.021
16 | GATTCTTA | 0.213
17 | TAATGTAA | 0.33
18 | GCTTAAGA | -0.0654
19 | CCAAATTA | 0.187
20 | CGGAATCA | 0.27
21 | AGTATATG | 0.183
22 | CCCGATAG | -0.0593
23 | AGATTAAT | 0.218
24 | GAACTAGA | -0.00859
25 | GTATAAAC | 0.26

Row | Sequence | PBM E-score
26 | CTAATACC | 0.104
27 | CACTGCAG | -0.0359
28 | TAAGCTTA | 0.372
29 | AGTCGAGG | -0.168
30 | ACTAATTC | 0.204
31 | AGCGCCCA | -0.243
32 | CTACTACA | 0.173
33 | CTGTAAGA | -0.00022
34 | ATAGGTCA | 0.0611
35 | AGGCTATA | -0.161
36 | ACACATAA | 0.274
37 | AATTCGCT | 0.325
38 | CCATATGA | -0.0136
39 | TGTATAAA | 0.114
40 | AGGTAAGC | 0.321
41 | CCTCAATA | -0.0429
42 | GAACGTCA | -0.161
43 | ATCCCGCA | 0.135
44 | ATGCCCTA | -0.0594
45 | CTATAATA | 0.114
46 | CTTGTTAA | -0.0283
47 | ATTCTTAG | -0.0605
48 | AAGCTACC | 0.106
49 | ACGAGAGA | -0.0604
50 | TATCTCCA | 0.112

Row | Sequence | PBM E-score
51 | AATTAGTA | 0.308
52 | AGGCATAC | 0.0609
53 | CTATAACA | -0.122
54 | GACTCTCC | -0.189
55 | ATAACATG | 0.0972
56 | ATTAATAA | 0.336
57 | ACATGATA | 0.187
58 | AATCAGTC | 0.0788
59 | GTATCAGA | -0.0398
60 | ATATATTG | 0.088
61 | CCATCATC | 0.0863
62 | TAAGCAGA | 0.306
63 | GCAAGGGC | -0.235
64 | GAAGCTTA | 0.171
65 | ATTACACG | 0.0848
66 | ATTATTTA | 0.319
67 | CATGCTGA | 0.181
68 | GCTCTATA | -0.0373
69 | ACTACTAT | 0.26
70 | TGCCCTAA | -0.0446
71 | TACGTAAA | 0.302
72 | GTACCGGA | -0.00967
73 | AATACATA | 0.278
74 | AACGTAAC | 0.217
75 | ACGTTGCT | 0.188

Row | Sequence | PBM E-score
76 | ATAAGCCA | 0.11
77 | ATCTAATG | -0.00795
78 | GCAAGGAA | -0.0209
79 | GTCACCGA | -0.12
80 | ATAGACGC | 0.122
81 | CTTAATAC | 0.191
82 | CCATTATC | 0.0699
83 | ACTTCCCG | -0.0152
84 | AGATGATG | 0.27
85 | CCGAGGAG | -0.213
86 | CTTGAGCC | -0.241
87 | CCATGTAG | -0.00831
88 | ACGTAAAG | 0.191
89 | AGATTACG | 0.419
90 | ACGGCCGA | 0.0311
91 | CAGACAAC | 0.0843
92 | GTCAGCAA | 0.267
93 | CAGGAGCG | -0.0881
94 | CTCCATTA | -0.0341
95 | AAGCTTAG | 0.306
96 | GCATCATA | 0.0947
97 | ACGGCAAT | 0.273
98 | ACGCCCGA | -0.032
99 | ATGTCCAA | 0.0429
100 | TACAAATA | 0.239

Row | Sequence | PBM E-score
101 | AGGGTGTC | -0.136
102 | ATAACGAA | 0.294
103 | GCACATAA | 0.0702
104 | TCATAAGA | 0.0448
105 | AGATCACT | 0.112
106 | CCTTTAAG | -0.107
107 | TAATATAA | 0.355
108 | ATAATATA | 0.345
109 | CCACCTCC | -0.266
110 | TATTACGA | 0.257
111 | CTAGTGTC | -0.0545
112 | CTTATACA | 0.0656
113 | CATGATTA | 0.321
114 | CGTTGCGA | -0.0384
115 | GCTATTAC | 0.0669
116 | CATTATCC | 0.276
117 | AATCGAGA | 0.171
118 | AAATATCA | 0.179
119 | GAGATCTC | -0.0335
120 | GATAGATA | 0.0426
121 | ACGATTAA | 0.0274
122 | GCGATAGA | 0.0484
123 | AACACTGA | 0.271
124 | AGGAACAA | -0.0886
125 | ATTACTGA | 0.108

Row | Sequence | PBM E-score
126 | AATACCTC | 0.0347
127 | ACCACGCG | -0.0218
128 | CATGGATC | -0.00694
129 | TTAAATAA | 0.313
130 | CTGATTTC | -0.00928
131 | GATACAAA | 0.173
132 | CGTAGACG | -0.217
133 | CACTGTAC | -0.0867
134 | ATCCTCTG | 0.0169
135 | AACTGTCT | 0.0125
136 | ATCCCGCC | 0.0426
137 | GCCGCGAC | -0.086
138 | ATGTGATA | 0.266
139 | AAGACCCG | -0.133
140 | ATTATTTG | 0.206
141 | CTATCATA | 0.21
142 | CAAACTAA | 0.266
143 | CAATGAAA | 0.0978
144 | AAAGGCGG | -0.104
145 | TAAAATAA | 0.141
146 | AAAGGGCA | -0.174
147 | ATCACGTG | 0.124
148 | AAGGCCCT | -0.136
149 | GCTGGCCC | -0.269
150 | CGTTGGGC | -0.0408

Row | Sequence | PBM E-score
151 | CGGACGAA | 0.15
152 | ACATGTAA | 0.168
153 | ACTTACGA | 0.207
154 | AGTTCGCA | 0.0133
155 | TGGAACAA | 0.0669
156 | AGAAGATA | 0.188
157 | CCACATAA | 0.184
158 | CAAAGACG | -0.0507
159 | GTAAGCAA | 0.419
160 | AACCTAGG | -0.0368
161 | CGTGTTGA | -0.0277
162 | CATATTAC | 0.287
163 | CATTTTAA | 0.0885
164 | AGCAAGCT | -0.156
165 | AGGCGGCG | -0.0941
166 | CAGCAGAA | -0.0607
167 | ATCTGGCC | -0.108
168 | ACTAAACC | -0.0367
169 | CTTACCGA | 0.0713
170 | AAGTCAGC | 0.293
171 | ACTTACTA | 0.108
172 | ATTATGTA | 0.42
